From PubChem
TDP1 cell CPT: growth inhibition of DT40 Tdp1-/-;hTDP1 cells with camptothecin (screen for TDP1 inhibitors). chicken DT40 Tdp1-/-;hTDP1 cells + 20 nM CPT, ATP luminescence, 48 h. Potency, µM (series often up to 46.2 µM), without a hit: top-dose activity change, negative = growth inhibition, actives largely listed as inhibitors. 420,000 compounds, 12% hits; also: potency is read from the fitted curve at half-maximal effect; nearly all actives have a fitted effect of over 55% in size
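Chicken DT40 Tdp1-/- cells stably complemented with human TDP1 were seeded at 400 cells/well in medium containing 20 nM camptothecin, exposed to pin-transferred compounds, and grown at 37 °C for at least 48 hr. Viability was read as ATP luminescence.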
HT1080 IDH1KD tx: toxicity to HT-1080 IDH1 knockdown cells (counter line); Potency, µM (top dose mostly 46.1 µM), without a hit: at the top dose activity, negative = toxicity, usual class: cytotoxic; 360,000 compounds, 2% hits; HT-1080 IDH1 knockdown viability, ATP luminescence, 48 h;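 also: potency is read from the fitted curve at half-maximal effect; 0% = DMSO wells and -100% = cell-free medium wells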
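Using the IDH1-knockdown HT-1080 line run in the same batch and compound series as the NT line, viability after 48 h at 37 °C was determined by CellTiter-Glo luminescence and expressed as % activity.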
IL1B secr inh: blocks inflammasome-driven IL-1 beta release; THP-1 LPS/ATP IL-1B secretion, AlphaLISA, 16 h; stronger effect = lower value; activity change, % at 57.5 µM; 360,000 compounds, 4.7% hits; in the data active = activity change below about -50%; inconclusive = mostly about -30% to -49%
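THP-1 cells pretreated 1 hr with compounds (up to 57.5 uM final), then stimulated with LPS (250 ng/mL final) plus ATP (1.25 mM final); secreted IL-1B measured by AlphaLISA after 16 hr, decreased signal indicating inhibition.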
TDP1 cell noCPT: qHTS for Inhibitors of human tyrosyl-DNA phosphodiesterase 1 (TDP1): qHTS in cells in absence of CPT. DT40 Tdp1-/- hTDP1 cells, no CPT, ATP luminescence, 48 h. Potency, µM (top dose mostly 46.2 µM), without a hit: at the top dose activity change, negative = growth inhibition, usual class: inhibitors. 420,000 compounds, 15% hits; also: potency is read from the fitted curve at half-maximal effect; nearly all actives have a fitted effect of over 55% in size
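No-CPT arm: Tdp1-/-;hTDP1 DT40 cells (400/well) plus compounds, incubated ≥48 hr at 37 °C. Readout CellTiter-Glo luminescence.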
HT1080NT lethal: kills 2HG-producing HT-1080-NT fibrosarcoma cells; HT-1080-NT fibrosarcoma viability, CellTiter-Glo ATP luminescence, 48 h; Potency, µM (titrated, usually from 46.1 µM), for the others: top-dose activity, negative = less viability, usual class: cytotoxic; 360,000 compounds, 1.6% hits; AID 686970;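 also: NT is the 2HG producing partner of a matched IDH1 knockdown line; potency is read from the fitted curve at half-maximal effect; 0% = DMSO-treated cells and -100% = media-only wells without cells; nearly all actives have a fitted effect of over 55% in size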
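Luminescent CellTiter-Glo readout after 48 hours of compound exposure at 37 degrees C defined viability of HT-1080-NT cells. Activity was normalized to DMSO wells and cell-free media wells; concentration-response curves were fitted and assigned curve classes.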
* = called active by the depositor. In the library only some 19% were active in any assay of this set; here they are far more common. Unless noted, calls follow the shape of the dose curve; as a rule, active = well fitted curve in the direction sought with a large enough effect; inconclusive = small, poorly fitted or top-dose-only effect, or another doubt; inactive = no such curve, though single readings can be large; an effect the other way counts as inactive or inconclusive. Unless noted, % is scaled to controls: 0 for no effect and ±100 for the full control effect.

CCOc1cc(O)c(-c2[nH]ncc2-c2nc(C)cs2)cc1CC was read as TDP1 cell CPT 23µM*, HT1080 IDH1KD tx -28%, IL1B secr inh 5, TDP1 cell noCPT 21µM* and HT1080NT lethal -18%.
For Cc1cccc(NC(=S)NNC(=S)NCc2ccccc2)c1 the results were TDP1 cell CPT -10%, HT1080 IDH1KD tx inconclusive, IL1B secr inh 1, TDP1 cell noCPT 3% and HT1080NT lethal 2%.
`O=C1c2cccc3cccc(c23)C(=O)N1CCN1CCN(CC(O)COc2ccc3ccccc3c2)CC1` (stereo not given) gave TDP1 cell CPT 18µM*, HT1080 IDH1KD tx inconclusive, IL1B secr inh -2, TDP1 cell noCPT 10µM* and HT1080NT lethal inconclusive.
Screening CCc1ccc(NC(=O)Cn2ccn(-c3ccc(C)c(C)c3)c(=O)c2=O)cc1 returned TDP1 cell CPT 0% and TDP1 cell noCPT -17%.
`Cc1nc(Nc2ccccc2Br)c2nnn(Cc3ccccc3)c2n1` gave TDP1 cell CPT inconclusive, HT1080 IDH1KD tx -7%, IL1B secr inh -16, TDP1 cell noCPT inconclusive and HT1080NT lethal -3%.
`C=CCn1c(C)cc(C(=O)CSc2nnc3n(CCC)c(=O)c4ccccc4n23)c1C` gave TDP1 cell CPT 21µM*, HT1080 IDH1KD tx 20%, IL1B secr inh 5, TDP1 cell noCPT 18µM* and HT1080NT lethal -1%.
Screening Fc1ccc(CNC(=S)Nc2cccc(C(F)(F)F)c2)cc1 returned TDP1 cell CPT inconclusive, HT1080 IDH1KD tx inconclusive, IL1B secr inh 0, TDP1 cell noCPT 18µM* and HT1080NT lethal inconclusive.
Screening Cc1ccc(OCC(=O)Nc2cccc(S(=O)(=O)N3CCCC3)c2)cc1C returned TDP1 cell CPT -28%, HT1080 IDH1KD tx 0%, IL1B secr inh 5, TDP1 cell noCPT inconclusive and HT1080NT lethal -1%.
For O=C(C1=C[C@@H](c2ccc(Br)cc2)C[C@@H](OCCCCO)O1)N1CCN(Cc2ccccc2)CC1 the results were TDP1 cell CPT 6.5µM*, HT1080 IDH1KD tx -25%, IL1B secr inh -6, TDP1 cell noCPT 5.8µM* and HT1080NT lethal -20%.
Screening Cc1cc(Cl)ccc1C(=O)C1CCCN(C(=O)c2cccc(N3CCCC3=O)c2)C1 (stereo not given) returned TDP1 cell CPT 16µM*, HT1080 IDH1KD tx -1%, IL1B secr inh 10, TDP1 cell noCPT inconclusive and HT1080NT lethal -7%.
CCNc1nc(NCC)n2c(SCC(=O)Nc3cccc(Cl)c3)nnc2n1 was read as TDP1 cell CPT inconclusive, HT1080 IDH1KD tx 1%, IL1B secr inh -16, TDP1 cell noCPT inconclusive and HT1080NT lethal -2%.
For CC(C)C1CC(CCN2CCCCC2)(c2ccccc2)CCO1 (stereo not given) the results were TDP1 cell CPT -27%, HT1080 IDH1KD tx -8%, IL1B secr inh -1, TDP1 cell noCPT inconclusive and HT1080NT lethal -13%.
For Cc1c(-c2nsc(NC(=O)c3ccc(Cl)cc3)n2)nnn1-c1ccc(C(C)C)cc1 the results were TDP1 cell CPT 10µM* and TDP1 cell noCPT 9.2µM*.
Screening Cc1cccc(C(=O)N2CCC(c3nc(-c4ccc(S(=O)(=O)N5CCOCC5)cc4)no3)CC2)c1 returned TDP1 cell CPT 16µM*, HT1080 IDH1KD tx -1%, IL1B secr inh -53*, TDP1 cell noCPT 21µM* and HT1080NT lethal 6%.
`COc1ccccc1-c1nnc2sc(COc3ccc(F)cc3)nn12` gave TDP1 cell CPT inconclusive, HT1080 IDH1KD tx -17%, IL1B secr inh -67*, TDP1 cell noCPT inconclusive and HT1080NT lethal -12%.
`COC(=O)C(NC(=O)c1ccccc1)=C(C)C` gave TDP1 cell CPT 18µM*, HT1080 IDH1KD tx 22%, IL1B secr inh 18, TDP1 cell noCPT inconclusive and HT1080NT lethal 17%.
Screening CC1(c2ccc3ccccc3c2)NC(=O)N(CC(=O)N2CCN(Cc3ccc(C#N)cc3)CC2)C1=O (stereo not given) returned TDP1 cell CPT 3.3µM*, HT1080 IDH1KD tx -22%, IL1B secr inh -6, TDP1 cell noCPT 2.1µM* and HT1080NT lethal inconclusive.
